# “And” between values parts separate entries of the source, which are not always exact repeats. Equal values may be shown once. Inconclusive results are not listed. The source made the active and inactive calls. Unless noted, calls follow the shape of the dose curve; as a rule, active = well fitted curve in the direction sought with a large enough effect; inconclusive = small, poorly fitted or top-dose-only effect, or another doubt; inactive = no such curve, though single readings can be large; an effect the other way counts as inactive or inconclusive.
# Tests used:
# [1] = qHTS Assay for Identifying Gametocytocidal Compounds (AID 743244); also: potency is read from the fitted curve at half-maximal effect;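 as to max response: % is scaled to controls: 0 for no effect and ±100 for the full control effect; actives lower the fluorescent signal which means gametocytes are killed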; settings: P. falciparum 3D7 stage III-V gametocytes, alamarBlue, 72 h; max response: stronger effect = lower value
# Outline: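 Compounds are pinned into medium, gametocytes (stage III–V, 3D7, 20,000 cells/well) added, and plates held 72 h at 37 °C in 5% CO2. AlamarBlue follows for 24 h before fluorescence reading.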
# [2] = qHTS assay for cell viability of HEK293 cells (AID 743288); settings: ATP luminescence (CellTiter-Glo), 18 h, stronger effect = lower value; also: % is scaled to controls: 0 for no effect and ±100 for the full control effect; nearly all actives have a fitted effect of over 50% in size
# Outline: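 ATP luminescence (CellTiter-Glo) reports metabolically competent cell number after parental HEK293 cells, 2,000/well, were treated with DMSO-dissolved compounds for 18 h at 37 C; reagent incubation 30 min, room temperature.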
# [3] = qHTS assay for cell viability of the p53RE-bla HCT-116 cell line (AID 743292); also: % is scaled to controls: 0 for no effect and ±100 for the full control effect; nearly all actives have a fitted effect of over 55% in size
# Outline: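 Intracellular ATP of p53RE-bla HCT-116 cells measured by luciferase luminescence following 16 h compound incubation at 37 C; DMSO-only wells served as vehicle controls.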
# [4] = qHTS profiling of the MIPE4 collection as inhibitors of Plasmodium falciparum (3D7) proliferation (AID 743344; call rule not given here;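 also: scaled between DMSO vehicle wells and 0.29 µM artemisinin as full inhibition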); settings: P. falciparum 3D7 in erythrocytes, SYBR Green DNA fluorescence, 72 h; at 28.5 µM (top of the series) unless noted
# Outline: (§1)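 Parasite DNA was quantified by SYBR Green I fluorescence (ex 485, em 535 nm) after overnight lysis in saponin/Triton buffer at room temperature. Cultures at 0.3% parasitemia and 2.5% hematocrit were first exposed to compound for 72 h at 37 C; signals were normalised to artemisinin (0.29 uM) and vehicle wells.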
# [5] = qHTS profiling for inhibitors of Plasmodium falciparum (3D7) proliferation (AID 743322);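 also: infected erythrocytes exposed to compound for 72 h before lysis; 100% = DMSO vehicle wells and 0% = 0.29 µM artemisinin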; settings: P. falciparum 3D7 proliferation; at 28.7 µM (top of the series) unless noted
# Outline: as §1
# [6] = qHTS profiling for inhibitors of Plasmodium falciparum (DD2) proliferation (AID 743323; call rule not given here); settings: lower = more inhibition; at 28.7 µM (top of the series) unless noted
# Outline: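 Parasite proliferation measured via DNA-dye fluorescence, as uninfected erythrocytes lack DNA. Cultures at 0.3% parasitemia and 2.5% hematocrit incubated 72 h with compound; signal scaled between vehicle and 0.29 uM artemisinin wells.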
# [7] = qHTS profiling for inhibitors of Plasmodium falciparum (HB3) proliferation (AID 743324); settings: Plasmodium falciparum HB3 blood-stage proliferation; at 28.7 µM (top of the series) unless noted;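 also: 100% = DMSO vehicle wells and 0% = artemisinin-treated control wells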
# Outline: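 SYBR Green fluorescence (485 ex/535 em) of lysed cultures, incubated overnight at room temperature in the dark, quantifies parasite DNA. Infected erythrocytes at 0.3% parasitemia and 2.5% hematocrit were exposed 72 h; values normalized to DMSO and 0.29 uM artemisinin controls.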
smiles,measurement,setting,value
CCCCCCc1ccc(O)cc1O,max response,[1],3.3% (inactive)
same,max response,[2],-5.8% (inactive) and 9.71% (inactive)
same,outcome,[3],inactive
Cc1cccc(C)c1NC(=O)CN1CCN(CCCC(c2ccc(F)cc2)c2ccc(F)cc2)CC1,max response,[1],0.546% (inactive)
same,"parasite growth, % of DMSO control",[4],13.4%
CN(C)C(=S)SC(=S)N(C)C,outcome,[3],inactive
Oc1ccc(Cl)cc1Sc1cc(Cl)ccc1O,max response,[1],6.07% (inactive)
same,outcome,[3],inactive
O=C(O)CCCCC(=O)O,max response,[1],-5.63% (inactive)
same,max response,[2],0.134% (inactive)
same,outcome,[3],inactive
COc1cccc(CCc2ccccc2OCC(CN(C)C)OC(=O)CCC(=O)O)c1 (configuration not stated),Potency,[1],3.72 µM (active)
same,remaining parasite growth % (stronger effect = lower value),[5],1.08%
same,"activity, percent of control",[6],1.06%
same,"remaining proliferation (% of control), lower = more inhibition",[7],1.2%
same,"parasite growth, % of DMSO control",[4],7.32%
CC(C)(Oc1ccc(Cl)cc1)C(=O)O,max response,[1],6.9% (inactive)
same,max response,[2],-4.41% (inactive)
same,outcome,[3],inactive
CC1=C(C(=O)OC(C)C)C(c2cccc([N+](=O)[O-])c2)C(C(=O)OC2CN(C(c3ccccc3)c3ccccc3)C2)=C(N)N1 (configuration not stated),max response,[1],7.23% (inactive)
same,"parasite growth, % of DMSO control",[4],6.8%
Nc1ccn([C@@H]2O[C@H](CO)[C@@H](O)C2(F)F)c(=O)n1,max response,[1],15.6% (inactive) and -5% (inactive)
same,remaining parasite growth % (stronger effect = lower value),[5],-1.17% [at 57.5 µM]
same,"activity, percent of control",[6],1.07% [at 57.5 µM]
same,"remaining proliferation (% of control), lower = more inhibition",[7],0.276% [at 57.5 µM]
CC/C(=C(/CC)c1ccc(O)cc1)c1ccc(O)cc1,max response,[1],26.7% (inactive)
same,max response,[2],-28.4% (inactive) and -12.5% (inactive)
same,outcome,[3],inactive
O=C(N/N=C/c1ccccc1O)c1ccncc1,max response,[1],-7.05% (inactive)
O=C1OC(c2ccc(O)cc2)(c2ccc(O)cc2)c2ccccc21,max response,[1],7.07% (inactive)
same,max response,[2],-1.91% (inactive) and -6.06% (inactive)
same,outcome,[3],inactive

# Source: PubChem BioAssay (NCATS)
